Source: PubChem (Broad Institute)
An excerpt weighted towards active compounds, which were near 3.3% of everything screened.
INS-1E GSIS act = GLuc luminescence reporter in INS-1E cells, primary screen for activators of glucose-dependent secretion of insulin; INS-1E GLuc reporter insulin secretion, 2-3 h; actives 0.61% (n = 370,000); activation, % at 16.6 µM; AID 743287;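 active = lowest replicate activation of at least 40%, so every replicate reaches that level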;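 note: 0% = median of neutral control wells and 100% = median of IBMX positive control wells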
SIRT5 block = inhibitors of human sirtuin-5 desuccinylase. Q9NXA8. Purified SirT5, succinyl-peptide AMC, trypsin-coupled fluorescence. inhibition, % at 15 µM. actives 1.1% (n = 330,000); in the data active = inhibition above about 15%
CASP6 VEID inh = caspase-6 (human) enzyme inhibition; P55212; purified caspase-6, Z-VEID-R110 cleavage fluorescence; inhibition, % at 12.5 µM; actives 0.53% (n = 350,000); AID 686996;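 active = mean inhibition across replicates at least about 35%, with every replicate also reaching that limit, limit read from the data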;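 note: 0% = median of neutral control wells and 100% = no fluorescence left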
Target sequence (P55212 24-179 limits assumed): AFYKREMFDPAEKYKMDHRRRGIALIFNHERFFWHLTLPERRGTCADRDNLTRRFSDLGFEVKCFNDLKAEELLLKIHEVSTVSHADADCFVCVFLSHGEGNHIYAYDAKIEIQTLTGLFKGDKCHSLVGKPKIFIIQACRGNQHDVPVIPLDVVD
Target sequence (P55212 194-293 limits assumed): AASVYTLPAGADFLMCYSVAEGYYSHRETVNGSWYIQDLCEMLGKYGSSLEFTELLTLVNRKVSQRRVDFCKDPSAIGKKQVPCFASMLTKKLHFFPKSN
FGF22 binding = binders of recombinant human FGF22 by thermal shift | actives 1.5% (n = 340,000) | SYPRO orange fluorescence; percent of sucrose octasulfate shift, DMSO zero | activity (Tm shift, normalised), % at 9.99 µM;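 active = mean Tm shift, scaled 0 neutral to 100 positive control, at about 1.3% or above, every replicate too, limit read from the data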
Target sequence (Q9HCT0 whole entry, looked up): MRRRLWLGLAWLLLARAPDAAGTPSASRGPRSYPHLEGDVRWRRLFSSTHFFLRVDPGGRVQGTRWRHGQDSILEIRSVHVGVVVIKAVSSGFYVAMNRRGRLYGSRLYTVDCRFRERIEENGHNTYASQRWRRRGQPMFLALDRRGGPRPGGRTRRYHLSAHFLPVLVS
ERAP1 HTS inh = blocks human ERAP1 aminopeptidase activity | AID 652197 | recombinant ERAP1, Leu-AMC fluorescence, 60 min | Q9NZ08 | inhibition, % at 10.7 µM | actives 0.15% (n = 340,000);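 active = mean replicate inhibition of at least 30%, or all replicates individually reaching that 30% level; inactive = mean below 30% and not every replicate reaching it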;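 note: 0% = neutral control wells and 100% = L-leucinethiol positive control wells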
The depositor's hits bear a star; · = no result shown.

SMILES	INS-1E GSIS act	SIRT5 block	CASP6 VEID inh	FGF22 binding	ERAP1 HTS inh
CN(C)S(=O)(=O)c1ccc(C(=O)NCc2ccco2)cc1	1	-4	1	44*	-2
C/C(=N\NC(=O)c1ccccc1NC(=O)c1ccc(Cl)cc1)c1ccncc1	10	0	1	43*	-2
C[C@@H]1CCCCO[C@@H](CN(C)C)[C@@H](C)CN([C@@H](C)CO)C(=O)c2cc(NS(=O)(=O)c3ccccc3)ccc2O1	11	0	0	0	-1
Cc1oc(-c2ccc3ccccc3c2)nc1CN(C)C(C)c1ccncn1 (stereo unspecified)	-3	-1	-2	44*	-2
CC(C)(C)[S@@](=O)N1Cc2cc(C(=O)N3CCCCC3)nc(-c3cccc(-c4ccccc4F)c3)c2[C@H]1CCO	-30	0	-1	0	-1
CO[C@H]1CN(C)C(=O)c2ccc(NC(=O)Nc3cc(F)ccc3F)cc2OC[C@H](C)N(C)C[C@H]1C	-6	5	-18	0	-1
COc1ccc(CN2C[C@@H](O)COC[C@H]3O[C@H](CC(=O)NCCN4CCCC4)CC[C@@H]32)cc1	-4	21*	-87	0	-3
CCCC#Cc1ccc2c(c1)O[C@H](CN(C)C(=O)Nc1ccc(OC)cc1)[C@H](C)CN([C@@H](C)CO)S2(=O)=O	-4	6	-1	1	0
Cc1cc(=O)[nH]c(NN=C2CCC(C(C)(C)C)CC2)n1 (stereo unspecified)	4	-2	-3	44*	-5
C[n+]1cccc(/C=N/NC(=O)CC23CC4CC(CC(C4)C2)C3)c1	-19	0	-4	0	96*
COc1cccc(C2=NOC(C(=O)Nc3cccnc3Cl)C2)c1 (stereo unspecified)	3	-1	2	44*	-3
COc1ccc(NC(=O)Nc2ccc3c(c2)C(=O)N([C@@H](C)CO)C[C@@H](C)[C@@H](CN(C)S(=O)(=O)c2ccc(C)cc2)O3)cc1	-39	19*	13	-1	0
O=C(O)c1cc(S(=O)(=O)N2CCN(S(=O)(=O)c3ccc4ccccc4c3)CC2)ccc1Br	·	6	40*	0	2
O=C(C[C@@H]1CC[C@H]2[C@@H](COC[C@H](O)CN2Cc2cccc(C(F)(F)F)c2)O1)NCc1ccccc1	-10	3	0	0	-6
O=C(NC(=S)NCCCN1CCOCC1)c1ccc([N+](=O)[O-])cc1	2	1	-15	43*	-3
O=C(Nc1ccc2c(c1)[C@@H]1C[C@@H](CC(=O)N3CCCCC3)O[C@@H](CO)[C@@H]1O2)c1ccc2c(c1)OCO2	-2	4	-2	0	0
C[C@H](CO)N1C[C@H](C)[C@H](CN(C)Cc2ccc(C(=O)O)cc2)OCCCC[C@H](C)Oc2ccc(NC(=O)Nc3ccc(F)cc3)cc2C1=O	10	-2	0	·	-3
COc1ccc2c3c(n(C)c2c1)[C@H](CO)N(Cc1nccs1)CC31CN(C)C1	19	·	·	·	·
O=C(O)c1ccccc1N1C(=O)C2C3CCC(C3)C2C1=O (stereo unspecified)	-4	1	0	0	1
CCOc1ccc(NC(=O)c2ccc(NC(=S)NC3CC3)cc2)cc1	-2	-3	1	1.9*	-6
COc1ccc(S(=O)(=O)N2C[C@H](O)COC[C@H]3O[C@H](CC(=O)NCc4ccc(Cl)c(Cl)c4)CC[C@@H]32)cc1	-9	-8	-4	1	-2
COc1cccc(C(=O)Oc2ccc(/C=N/Nc3ccc(C(=O)O)cc3)cc2OC)c1	-19	8	7	0	-1
COc1ccc(S(=O)(=O)N(C)C[C@@H]2OCCCC[C@H](C)Oc3ccc(NC(=O)Nc4cccc5ccccc45)cc3C(=O)N([C@H](C)CO)C[C@@H]2C)cc1	4	3	4	0	-4
Cc1cccc(NC(=O)CNCC(=O)Nc2cccc(C)c2C)c1C	-4	-3	-3	0	-4
Cc1nnsc1SCCNC(=O)Nc1ccc(Cl)cc1	-8	-6	·	44*	-2
SMILES	INS-1E GSIS act	SIRT5 block	CASP6 VEID inh	FGF22 binding	ERAP1 HTS inh
ClCc1csc(-c2ccccc2Cl)n1	-2	-4	0	43*	0
CCC(=O)Nc1ccc(C(=O)N/N=C/c2cccnc2)cc1	44*	·	·	·	·
COc1ccc(OC(=O)N(C)C[C@H]2OCc3ccccc3-c3ccccc3C(=O)N([C@@H](C)CO)C[C@@H]2C)cc1	-35	·	·	·	·
COc1ccccc1C#Cc1cnc2c(c1)C(=O)N([C@@H](C)CO)C[C@H](C)[C@@H](CN(C)C)O2	-2	31*	2	0	1
C[C@@H]1CCCCO[C@H](CN(C)S(=O)(=O)c2cn(C)cn2)[C@H](C)CN([C@H](C)CO)C(=O)c2cc(NS(=O)(=O)c3ccc(Cl)cc3)ccc2O1	-25	3	0	0	-2
CN(CC(=O)N1CCCCC1)S(=O)(=O)c1cccc2nsnc12	0	-3	-2	0	0
Cc1ccc(CN2CCN(Cc3cccn3-c3ccccn3)CC2CCO)cc1 (stereo unspecified)	0	-6	-1	0	-4
N#CC1=C(SCC(=O)NC23CC4CC(CC(C4)C2)C3)NC(=O)C(C#N)C12CCCCC2 (stereo unspecified)	-18	2	0	1.9*	-4
COc1ccc(NC(=O)N(C)C[C@@H]2Oc3ncc(C#CCN(C)C)cc3C(=O)N([C@@H](C)CO)C[C@H]2C)cc1	4	-1	5	0	-6
CN1c2ccc(C3=CCCCC3)cc2[C@H]2[C@H](CCN2C(=O)C2CC2)[C@@H]1CO	·	20*	10	·	1
COc1cc(COCC(O)CN2CCc3ccccc3C2)cc(OC)c1OC (stereo unspecified)	-3	-5	-1	44*	-5
COc1cccc(CN2CCN(CCc3ccccc3)C(CCO)C2)c1OC (stereo unspecified)	-3	-3	1	44*	-3
N#CCCn1nc(-c2ccc(Br)cc2)cc1Nc1ccccc1NC(=O)C(F)(F)F	-15	0	0	2.5*	-1
C[C@@H]1CN([C@@H](C)CO)C(=O)c2cc(-c3cccc(F)c3)cnc2O[C@@H]1CN(C)Cc1ccncc1	·	21*	2	0	-2
COc1cc(C(=O)NCCN2CCN(C(=O)c3cc(OC)c(OC)c(OC)c3)CC2)cc(OC)c1OC	16	29*	0	0	-3
O=C1CC(N2CCC(c3nc4ccccc4[nH]3)CC2)C(=O)N1c1ccccc1F (stereo unspecified)	15	18*	-1	0	-2
Cc1ccc(S(=O)(=O)N/N=C/c2cc([N+](=O)[O-])ccc2O)cc1[N+](=O)[O-]	0	1	7	44*	0
Cc1ccc(S(=O)(=O)Nc2ccc3c(c2)C(=O)N([C@H](C)CO)C[C@H](C)[C@H](CN(C)S(=O)(=O)c2ccc(Cl)cc2)OCCCC[C@@H](C)O3)cc1	14	·	·	0	·
C[C@@H]1CN([C@H](C)CO)C(=O)c2cc(NC(=O)CCC(F)(F)F)ccc2O[C@H]1CN(C)Cc1ccc(-c2ccccc2)cc1	-17	-1	-2	0	-2
COc1ccc2c3c(n(C)c2c1)[C@H](CO)N(Cc1nccs1)CC31CN(C(C)=O)C1	21	·	·	0	-6
COCCn1nnnc1C(c1cc2cc(OC)ccc2[nH]c1=O)N1CCC(Cc2ccccc2)CC1 (stereo unspecified)	-41	17*	0	0	1
COc1ccc(S(=O)(=O)N2CCCCC2)cc1NC(=O)c1cccc(S(=O)(=O)N2CCOCC2)c1	-3	-3	-1	0	-3
